Screening data as filed in PubChem BioAssay.
VHR inh abs: blocks human VHR1 dual specificity phosphatase; P51452; recombinant VHR phosphatase, pNPP absorbance; inhibition, % at 13.3 µM; actives 0.52% (n = 290,000); in the data active means inhibition above about 50%
TcdB GH inh: inhibitors of Clostridioides difficile toxin B glycohydrolase; P18177; TcdB glycohydrolase enzymatic assay, plate reader; inhibition, % at 9.99 µM; actives 0.24% (n = 350,000); AID 652162; in the data active means inhibition above about 10%
BioA inh: BioA (M. tuberculosis) enzyme inhibition | purified M. tuberculosis BioA enzyme, plate reader | inhibition, % at 9.99 µM | actives 0.096% (n = 360,000) | AID 602481; in the data active means inhibition above about 40%; inconclusive means no clear call, values can overlap the other calls
MazEF act: increases E. coli MazEF RNase cleavage of RNA | P0AE70 | FAM/BHQ RNA-DNA oligo cleavage fluorescence, 5 h | activation, % at 20 µM | actives 0.32% (n = 350,000) | AID 504720; in the data active means activation above about 50%
Yp Topo-I inh: Y. pestis Topo-I inhibition via cleavage products. Y. pestis Topo-I cleavage product accumulation, plate reader. activity, % at 10 µM. actives 0.064% (n = 360,000); in the data active means activity above about 50%, passing the limit was not always enough; inconclusive means no clear call, values can overlap the other calls
FadD28 FP inh: inhibitors of Mycobacterium tuberculosis FadD28 bisubstrate binding. actives 0.22% (n = 360,000). AID 588549. inhibition, % at 12.5 µM. FadD28 bisubstrate probe binding, fluorescence polarization; in the data active means inhibition above about 8.5%, passing the limit was not always enough; inconclusive means no clear call, values can overlap the other calls
Large screens that a line does not name were inactive. Sampled rows, rich in hits. Any-hit rate of the full collection: about 1%.

CCN(C(=O)CSc1nnc(CNc2cccc(OC)c2)n1C1CCCCC1)C1CCS(=O)(=O)C1 (stereo not given)	VHR inh abs 54.9
CC(C)NC(=O)N[C@H]1C=C[C@H](CC(=O)N2CCCCC2)O[C@@H]1CO	none (no result: VHR inh abs, MazEF act, Yp Topo-I inh, FadD28 FP inh)
Cc1cc(C)c(S(=O)(=O)c2ccc(Cl)cc2C)c(Cl)n1	TcdB GH inh 11 (no result: BioA inh)
Fc1cccc(Cl)c1Cn1ncc2ccccc21	VHR inh abs 53.0
Nc1cc(Cl)cc2c1-c1ccc(Cl)cc1C2	MazEF act 65 (no result: VHR inh abs)
CC(Oc1ccc(Cl)cc1Cl)C(=O)Nc1ccc(O)cc1 (stereo not given)	TcdB GH inh 14 (no result: BioA inh)
CCOCCCNC(=O)c1cc(Cl)c(NC(=O)C2=C(C)OCCS2)cc1OC	none
C[C@H](CO)N1C[C@H](C)[C@H](CN(C)S(=O)(=O)c2ccccc2)Oc2c(NC(=O)C3CCOCC3)cccc2C1=O	none (no result: VHR inh abs, MazEF act, Yp Topo-I inh, FadD28 FP inh)
COc1cccc(-c2cn(CC[C@@H]3CC[C@@H](NS(=O)(=O)Cc4ccccc4)[C@H](CO)O3)nn2)c1	none (no result: VHR inh abs, MazEF act, Yp Topo-I inh, FadD28 FP inh)
Cc1cccc2cc(C#N)c(SCC(=O)Nc3ccccc3N3CCOCC3)nc12	none (no result: TcdB GH inh)
COc1[nH]c(/N=C/c2ccccc2)c(C#N)c1C#N	MazEF act 74, FadD28 FP inh 28 (no result: TcdB GH inh, BioA inh)
CN1[C@@H]2c3ccc(-c4ccc(F)cc4)c(=O)n3C[C@@H]2[C@@H](CO)[C@@H]1C(=O)NCC1CC1	none (no result: VHR inh abs, MazEF act, Yp Topo-I inh, FadD28 FP inh)
Cc1ccc(Cn2c(=O)oc3ccccc32)cc1	none
COc1cc2ccccc2cc1C(=O)N/N=C/c1cccnc1	BioA inh 72
C[C@@H]1CCCCO[C@H](CN(C)S(=O)(=O)c2ccc(Cl)cc2)[C@H](C)CN([C@@H](C)CO)C(=O)c2cc(NC(=O)c3ccncc3)ccc2O1	none (no result: VHR inh abs, MazEF act, Yp Topo-I inh, FadD28 FP inh)
C[C@H]1CN([C@@H](C)CO)C(=O)c2cccc(NC(=O)C3CCOCC3)c2O[C@H]1CN(C)CC1CCCCC1	none (no result: VHR inh abs, MazEF act, Yp Topo-I inh, FadD28 FP inh)
Fc1ccc(NC(=S)N/N=C/c2ccc(F)c(F)c2)c(F)c1	VHR inh abs 52
Cc1cccc(C)c1OCc1cc(C(=O)N2CCC(C3CCCCC3)C2)no1 (stereo not given)	Yp Topo-I inh 55
O=C1NC(=O)C(=Cc2cc3c(cc2[N+](=O)[O-])OCO3)C(=O)N1	none
C[C@@H]1CN([C@@H](C)CO)C(=O)c2cc(-c3cccc(F)c3)cnc2O[C@H]1CN(C)Cc1cccnc1	none (no result: VHR inh abs, MazEF act, Yp Topo-I inh, FadD28 FP inh)
CNC[C@H]1OCCCC[C@H](C)Oc2ccc(NC(=O)NC3CCCCC3)cc2C(=O)N([C@H](C)CO)C[C@H]1C	none (no result: VHR inh abs, MazEF act, Yp Topo-I inh, FadD28 FP inh)
O=C(COc1ccc(/C=N/NC(=O)c2ccc(O)cc2)cc1)Nc1cccc([N+](=O)[O-])c1	TcdB GH inh 15.4 (no result: BioA inh)
COc1ccc2c3c(n(C)c2c1)[C@@H](CO)N(Cc1ccc(Cl)cc1)CC31CN(CC2CC2)C1	none (no result: VHR inh abs, BioA inh, MazEF act, Yp Topo-I inh, FadD28 FP inh)
COc1ccc(-c2nc3c(c(=O)[nH]c(=O)n3Cc3ccccc3)n2Cc2ccccc2)cc1	Yp Topo-I inh 64 (no result: TcdB GH inh)
Oc1ccc(NC(=S)Nc2ccc(O)cc2)cc1	none (no result: BioA inh)
O=c1[nH]c(/C=C\c2ccc(O)cc2)nc(O)c1[N+](=O)[O-]	TcdB GH inh 16
CC(=O)N1CCN(Cc2nc3cc(NC(=O)c4ccc(F)cc4)ccc3n2C)CC1	VHR inh abs 57
CCC(C(=O)NCCCN1CC(C)CC(C)C1)n1ncn2c(cc3occc32)c1=O (stereo not given)	VHR inh abs 57.7
CC[C@]12c3[nH]c4ccc(Cl)cc4c3CCN1C(=O)[C@@H](CC(=O)NCCCN(C)C)C[C@@H]2C(=O)N1CCN(C(=O)C2CC2)CC1	none (no result: VHR inh abs)
O=C(CSc1ncc(-c2ccccc2)n1-c1ccccc1)NCc1ccco1	none
C/C=C/c1ccc([C@@H]2[C@@H](CO)N(C(C)=O)[C@@H]2CNC(=O)CC2CC2)cc1	none (no result: VHR inh abs, MazEF act, Yp Topo-I inh, FadD28 FP inh)
C=CCOc1nc2c(c(=O)n(C)c(=O)n2C)n1Cc1ccc(Cl)cc1	VHR inh abs 55.4 (no result: TcdB GH inh, BioA inh)
NC(=O)c1cc(S(=O)(=O)NCc2ccccc2)cs1	none
CCc1nnc(NC(=O)CCC(=O)N2CCN(Cc3ccc(C)cc3C)CC2)s1	VHR inh abs 55.6
C[C@@H]1CCCCO[C@H](CN(C)C(=O)Nc2ccccc2)[C@@H](C)CN([C@@H](C)CO)C(=O)c2cc(NS(=O)(=O)c3ccc(F)cc3)ccc2O1	none (no result: VHR inh abs, TcdB GH inh, MazEF act, Yp Topo-I inh, FadD28 FP inh)
O=C(Nc1sc2c(c1C(=O)O)CCC2)c1ccc(F)cc1	none
COC(=O)c1cc2c(=O)c3ccccc3oc2nc1/C=C/N(C)C	MazEF act 85 (no result: FadD28 FP inh)
O=C(C[C@@H]1C=C[C@H](NC(=O)c2ccccc2)[C@@H](CO)O1)NCc1ccncn1	none (no result: VHR inh abs, MazEF act, Yp Topo-I inh, FadD28 FP inh)
NC(=O)c1cc(-c2csc(NCCc3ccccc3)n2)ccc1O	FadD28 FP inh 15
CCOC(=O)c1nnn(-c2nonc2N)c1-c1ccccc1Cl	TcdB GH inh 16 (no result: BioA inh)
COc1ccc(-c2csc3nc(-c4ccc(C)cc4)oc(=O)c23)cc1OC	VHR inh abs 92 (no result: BioA inh)
COc1ccc(C(=O)Nc2ccc3c(c2)nc(CN2CCN(C(C)=O)CC2)n3C)cc1	none (no result: TcdB GH inh)
CCOC(=O)CSc1nnc(CSc2nc3sc4c(c3c(=O)[nH]2)CCC4)n1-c1ccccc1	none (no result: TcdB GH inh, BioA inh)
COc1ccc2c3c(n(C)c2c1)[C@@H](CO)N(C(=O)C1CC1)CC31CN(C)C1	none (no result: VHR inh abs, BioA inh, MazEF act, Yp Topo-I inh, FadD28 FP inh)
CCOC(=O)C1=c2s/c(=C\c3cccnc3)c(=O)n2C(N)=C(C(=O)OC)C1c1cccnc1 (stereo not given)	VHR inh abs 52.3 (no result: TcdB GH inh)
CCc1cc(/C(Cc2cscn2)=N\O)c(O)cc1O	none (no result: TcdB GH inh)
CCOc1cc(/C=C\c2nc(O)c([N+](=O)[O-])c(=O)[nH]2)ccc1OC(C)C	none
